# Measurements from PubChem BioAssay AID1159580 (chemical genetic matrix, 2015).
# Hit rate of the full screen: of about 5,500 compounds, about 2,000 (36%) were called active. Inconclusive results (about 18%) are left out. This is one part of the list. Values without a mark were called inactive. Rule as the data show it: active = normalized growth mostly below about 0.91 (no sharp cut-off); inconclusive = no clear call, values can overlap the other calls; inactive = mostly above about 0.92.
# Experiment: chemical genetic growth profiling, strain panel (AID 1159580);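 also: tested at 20 µM; growth read once vehicle control cultures reached saturation at 30 °C; 1 = growth at the plate median or of vehicle wells; lower values mean less growth of the strain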
# Conditions: growth OD
structure (smiles),measurement,setting,value
O=C1C(Cl)=C(Cl)C(=O)C(Cl)=C1Cl,normalized growth,"S. cerevisiae deletion strains, locus YKL009W, strain mrt4, active compounds read low",1.17 [resistant] (active)
same,normalized growth,"S. cerevisiae deletion strains, locus YKL068W, active compounds read low",0.12 (active)
same,normalized growth,"S. cerevisiae deletion strains, locus YKL085W, strain MDH1 (second series), active compounds read low",0.0519 (active)
same,normalized growth,"S. cerevisiae deletion strains, locus YKL085W, strain MDH1, active compounds read low",0.0519 (active)
same,normalized growth,"S. cerevisiae deletion strains, locus YKL160W, strain elf1, active compounds read low",0.901 (active)
same,normalized growth,"S. cerevisiae deletion strains, locus YKL190W, strain CNB1, active compounds read low",0.629 (active)
same,normalized growth,"S. cerevisiae deletion strains, locus YKR001C, strain vps1, active compounds read low",0.094 (active)
same,normalized growth,"S. cerevisiae deletion strains, locus YKR026C, strain gcn3, active compounds read low",0.987
same,normalized growth,"S. cerevisiae deletion strains, locus YKR091W, strain srl3, active compounds read low",0.99
same,normalized growth,"S. cerevisiae deletion strains, locus YLL001W, strain dnm1, active compounds read low",0.958
same,normalized growth,"S. cerevisiae deletion strains, locus YLL026W, active compounds read low",0.98
same,normalized growth,"S. cerevisiae deletion strains, locus YLL041C, strain sdh2, active compounds read low",0.988
same,normalized growth,"S. cerevisiae deletion strains, locus YLR027C, strain aat2, active compounds read low",0.899 (active)
same,normalized growth,"S. cerevisiae deletion strains, locus YLR039C, strain RIC1, active compounds read low",0.275 (active)
same,normalized growth,"S. cerevisiae deletion strains, locus YLR058C, strain SHM2, active compounds read low",0.966
same,normalized growth,"S. cerevisiae deletion strains, locus YLR102C, strain apc9, active compounds read low",0.254 (active)
same,normalized growth,"S. cerevisiae deletion strains, locus YLR113W, strain HOG1, active compounds read low",0.145 (active)
same,normalized growth,"S. cerevisiae deletion strains, locus YLR221C, strain rsa3, active compounds read low",0.855 (active)
same,normalized growth,"S. cerevisiae deletion strains, locus YLR258W, strain gsy2, active compounds read low",0.978
same,normalized growth,"S. cerevisiae deletion strains, locus YLR262C, strain YPT6 (second series), active compounds read low",0.703 (active)
same,normalized growth,"S. cerevisiae deletion strains, locus YLR262C, strain YPT6, active compounds read low",0.168 (active)
same,normalized growth,"S. cerevisiae deletion strains, locus YLR268W, strain sec22, active compounds read low",0.256 (active)
same,normalized growth,"S. cerevisiae deletion strains, locus YLR320W, strain mms22, active compounds read low",0.92
same,normalized growth,"S. cerevisiae deletion strains, locus YLR330W, strain CHS5, active compounds read low",0.129 (active)
same,normalized growth,"S. cerevisiae deletion strains, locus YLR342W, strain FKS1 (second series), active compounds read low",0.243 (active)
same,normalized growth,"S. cerevisiae deletion strains, locus YLR342W, strain FKS1, active compounds read low",0.935
same,normalized growth,"S. cerevisiae deletion strains, locus YLR357W, strain rsc2, active compounds read low",0.86
same,normalized growth,"S. cerevisiae deletion strains, locus YLR370C, strain arc18, active compounds read low",0.919
same,normalized growth,"S. cerevisiae deletion strains, locus YLR371W, strain rom2, active compounds read low",0.151 (active)
same,normalized growth,"S. cerevisiae deletion strains, locus YLR384C, strain iki3, active compounds read low",0.966
same,normalized growth,"S. cerevisiae deletion strains, locus YLR418C, strain cdc73, active compounds read low",0.292 (active)
same,normalized growth,"S. cerevisiae deletion strains, locus YML016C, strain PPZ1, active compounds read low",0.776 (active)
same,normalized growth,"S. cerevisiae deletion strains, locus YML032C, strain rad52, active compounds read low",0.912
same,normalized growth,"S. cerevisiae deletion strains, locus YML120C, strain ndi1, active compounds read low",0.9 (active)
same,normalized growth,"S. cerevisiae deletion strains, locus YML124C, strain tub3, active compounds read low",0.708 (active)
same,normalized growth,"S. cerevisiae deletion strains, locus YMR058W, strain fet3, active compounds read low",0.909
same,normalized growth,"S. cerevisiae deletion strains, locus YMR078C, strain ctf18, active compounds read low",0.551 (active)
same,normalized growth,"S. cerevisiae deletion strains, locus YMR125W, strain sto1, active compounds read low",0.792 (active)
same,normalized growth,"S. cerevisiae deletion strains, locus YMR129W, active compounds read low",0.957
same,normalized growth,"S. cerevisiae deletion strains, locus YMR205C, strain PFK2, active compounds read low",0.932
same,normalized growth,"S. cerevisiae deletion strains, locus YMR223W, strain ubp8, active compounds read low",0.182 (active)
same,normalized growth,"S. cerevisiae deletion strains, locus YMR231W, strain pep5, active compounds read low",0.971
same,normalized growth,"S. cerevisiae deletion strains, locus YMR263W, strain SAP30, active compounds read low",0.794 (active)
same,normalized growth,"S. cerevisiae deletion strains, locus YMR307W, strain GAS1, active compounds read low",0.112 (active)
same,normalized growth,"S. cerevisiae deletion strains, locus YNL067W, strain RPL9B, active compounds read low",0.63 (active)
same,normalized growth,"S. cerevisiae deletion strains, locus YNL071W, strain lat1, active compounds read low",0.824 (active)
same,normalized growth,"S. cerevisiae deletion strains, locus YNL128W, strain TEP1, active compounds read low",0.341 (active)
same,normalized growth,"S. cerevisiae deletion strains, locus YNL153C, strain GIM3, active compounds read low",0.814 (active)
same,normalized growth,"S. cerevisiae deletion strains, locus YNL183C, strain NPR1, active compounds read low",0.0843 (active)
same,normalized growth,"S. cerevisiae deletion strains, locus YNL209W, strain ssb2, active compounds read low",0.888 (active)
same,normalized growth,"S. cerevisiae deletion strains, locus YNL233W, strain BNI4, active compounds read low",0.17 (active)
same,normalized growth,"S. cerevisiae deletion strains, locus YNL248C, strain rpa49, active compounds read low",0.884 (active)
same,normalized growth,"S. cerevisiae deletion strains, locus YNL250W, strain rad50, active compounds read low",0.0728 (active)
same,normalized growth,"S. cerevisiae deletion strains, locus YNL271C, strain bni1, active compounds read low",0.0654 (active)
same,normalized growth,"S. cerevisiae deletion strains, locus YNL298W, strain CLA4, active compounds read low",0.0642 (active)
same,normalized growth,"S. cerevisiae deletion strains, locus YNL307C, strain MCK1, active compounds read low",0.206 (active)
same,normalized growth,"S. cerevisiae deletion strains, locus YNL322C, strain KRE1 (second series), active compounds read low",0.924
same,normalized growth,"S. cerevisiae deletion strains, locus YNL322C, strain KRE1, active compounds read low",0.849 (active)
same,normalized growth,"S. cerevisiae deletion strains, locus YNR049C, strain mso1, active compounds read low",0.989
same,normalized growth,"S. cerevisiae deletion strains, locus YNR052C, strain pop2, active compounds read low",0.911 (active)
same,normalized growth,"S. cerevisiae deletion strains, locus YOL006C, strain TOP1, active compounds read low",0.357 (active)
same,normalized growth,"S. cerevisiae deletion strains, locus YOL012C, strain htz1",0.457
same,normalized growth,"S. cerevisiae deletion strains, locus YOL147C, strain pex11, active compounds read low",0.986
same,normalized growth,"S. cerevisiae deletion strains, locus YOR001W, strain rrp6, active compounds read low",0.915
same,normalized growth,"S. cerevisiae deletion strains, locus YOR061W, strain CKA2, active compounds read low",0.617 (active)
same,normalized growth,"S. cerevisiae deletion strains, locus YOR069W, strain VPS5, active compounds read low",0.577 (active)
same,normalized growth,"S. cerevisiae deletion strains, locus YOR070C, strain gyp1, active compounds read low",0.917 (active)
same,normalized growth,"S. cerevisiae deletion strains, locus YOR080W, strain dia2, active compounds read low",0.98
same,normalized growth,"S. cerevisiae deletion strains, locus YOR083W, strain WHI5, active compounds read low",0.871 (active)
same,normalized growth,"S. cerevisiae deletion strains, locus YOR106W, strain vam3, active compounds read low",0.856 (active)
same,normalized growth,"S. cerevisiae deletion strains, locus YOR136W, strain idh2, active compounds read low",0.307 (active)
same,normalized growth,"S. cerevisiae deletion strains, locus YOR144C, strain elg1, active compounds read low",0.985
same,normalized growth,"S. cerevisiae deletion strains, locus YOR184W, strain ser1, active compounds read low",0.195 (active)
same,normalized growth,"S. cerevisiae deletion strains, locus YOR231W, strain MKK1, active compounds read low",0.124 (active)
same,normalized growth,"S. cerevisiae deletion strains, locus YOR265W, strain rbl2, active compounds read low",0.959
same,normalized growth,"S. cerevisiae deletion strains, locus YOR270C, strain vph1, active compounds read low",0.977
same,normalized growth,"S. cerevisiae deletion strains, locus YOR290C, strain snf2, active compounds read low",0.941
same,normalized growth,"S. cerevisiae deletion strains, locus YOR316C, strain cot1, active compounds read low",0.677 (active)
same,normalized growth,"S. cerevisiae deletion strains, locus YPL051W, strain arl3, active compounds read low",0.841 (active)
same,normalized growth,"S. cerevisiae deletion strains, locus YPL055C, strain LGE1, active compounds read low",0.408 (active)
same,normalized growth,"S. cerevisiae deletion strains, locus YPL078C, strain atp4, active compounds read low",0.964
same,normalized growth,"S. cerevisiae deletion strains, locus YPL106C, strain sse1, active compounds read low",0.838 (active)
same,normalized growth,"S. cerevisiae deletion strains, locus YPL240C, strain hsp82, active compounds read low",0.979
same,normalized growth,"S. cerevisiae deletion strains, locus YPL241C, strain CIN2, active compounds read low",0.995
same,normalized growth,"S. cerevisiae deletion strains, locus YPL256C, strain CLN2, active compounds read low",0.132 (active)
same,normalized growth,"S. cerevisiae deletion strains, locus YPR119W, strain clb2, active compounds read low",0.444 (active)
same,normalized growth,"S. cerevisiae deletion strains, locus YPR141C, strain kar3, active compounds read low",0.11 (active)
same,normalized growth,"S. cerevisiae deletion strains, locus YPR163C, strain tif3, active compounds read low",0.321 (active)
same,normalized growth,"S. cerevisiae deletion strains, locus YPR167C, strain met16, active compounds read low",0.176 (active)
same,normalized growth,"S. cerevisiae deletion strains, strain wtn01, active compounds read low",0.32 (active)
same,normalized growth,"S. cerevisiae strains, strain wild type, active compounds read low",0.423 (active)
